Test results from PubChem BioAssay (Tox21).
Results filed as inconclusive are left out. Activity calls are given as the source filed them. Unless noted, calls follow the shape of the dose curve; as a rule, active = well fitted cell-killing curve with a large enough effect in the repeat runs; inconclusive = weak or mixed curves, or effect the other way; inactive = no such curve, though single readings can be large or run the other way. Residues, ends and D or L forms follow the SMILES beside them.

Test: qHTS assay to identify small molecule agonists of the vitamin D receptor (VDR) signaling pathway - cell viability counter screen (AID 743224); also: nearly all actives have a fitted effect of over 50% in size
Settings: VDR-bla HEK293T viability, CellTiter-Glo luminescence, 16 h; series mostly up to 62.6 µM
In short: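 CellTiter-Glo viability readout on VDR-bla cells, measured after 16 h of compound treatment at 37C in the same wells.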

Row | Structure (SMILES) | outcome
1 | c1ccc2[nH]ccc2c1 | inactive
2 | CCCCC(CC)COC(=O)/C=C/c1ccc(OC)cc1 (stereo unspecified) | inactive
3 | COc1ccc2[nH]cc(CCNC(C)=O)c2c1 | inactive
4 | O=C(O)CCCCCCCC(=O)O | inactive
5 | NC(=O)NC1NC(=O)NC1=O (stereo unspecified) | inactive
6 | CCCC(CCC)C(=O)O | inactive
7 | O=NO | inactive

Test: qHTS assay to identify small molecule antagonists of the vitamin D receptor (VDR) signaling pathway - cell viability counter screen (AID 743225); also: nearly all actives have a fitted effect of over 50% in size
Settings: VDR-bla HEK293T viability, CellTiter-Glo luminescence, 16 h; series mostly up to 61 µM
In short: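 Same-well multiplex: following 16 h treatment of HEK 293T cells carrying a UAS-driven beta-lactamase reporter with compound and agonist (3 nM final), and a 2 h FRET substrate step, CellTiter-Glo was added and luminescence read after 30 min.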

Row | Structure (SMILES) | outcome
8 | O=C(O)CCC(=O)O | inactive
9 | CCCC(O)C(CC)CO (stereo unspecified) | inactive
10 | CC(O)CO (stereo unspecified) | inactive
11 | CC(O)CN(CCN(CC(C)O)CC(C)O)CC(C)O (stereo unspecified) | inactive
12 | O=C(O)c1cccnc1 | inactive
13 | O=C(O)C(=O)O | inactive
14 | CC(=O)Nc1nnc(S(N)(=O)=O)s1 | inactive
15 | OC(Cn1cncn1)(Cn1cncn1)c1ccc(F)cc1F | inactive
16 | O=C(O)c1cccc([N+](=O)[O-])c1 | inactive
17 | CC(O)C(=O)O (stereo unspecified) | inactive
18 | Nc1ccn([C@H]2CC[C@@H](CO)O2)c(=O)n1 | inactive
19 | CC1(C)[C@@H]2CC[C@@]1(C)C(=O)C2 | inactive
20 | Cc1ccccc1C(OCCN(C)C)c1ccccc1 (stereo unspecified) | inactive
21 | Nc1ccc(S(=O)(=O)Nc2nccs2)cc1 | inactive
22 | COC(=O)[C@H](Cc1ccccc1)NC(=O)[C@@H](N)CC(=O)O (H-Asp-Phe-OMe) | inactive
23 | O=C1NC(=O)c2ccccc21 | inactive
24 | CCCCCCCCCCCCCCCC(=O)O | inactive
25 | Cc1ccc(C)c(OCCCC(C)(C)C(=O)O)c1 | inactive

Row | Structure (SMILES) | outcome
26 | CC(=O)OCC(COC(C)=O)OC(C)=O | inactive
27 | C1N2CN3CN1CN(C2)C3 | inactive
28 | O=c1cc[nH]c(=S)[nH]1 | inactive
29 | CCCNC(=O)NS(=O)(=O)c1ccc(Cl)cc1 | inactive
30 | Nc1ccc(O)c(C(=O)O)c1 | inactive
31 | NC(N)=NC(=O)c1nc(Cl)c(N)nc1N | inactive
32 | CC(C)[C@@H]1CC[C@@H](C)C[C@H]1O | inactive
33 | Cc1ccc(S(=O)(=O)NC(=O)NN2CCCCCC2)cc1 | inactive
34 | O=C(c1ccccc1)c1ccccc1 | inactive
35 | O=C1CN(/N=C/c2ccc([N+](=O)[O-])o2)C(=O)N1 | inactive
36 | c1ccc2[nH]ccc2c1 | inactive
37 | CCCCC(CC)COC(=O)/C=C/c1ccc(OC)cc1 (stereo unspecified) | inactive
38 | COc1ccc2[nH]cc(CCNC(C)=O)c2c1 | inactive
39 | O=C(O)CCCCCCCC(=O)O | inactive
40 | NC(=O)NC1NC(=O)NC1=O (stereo unspecified) | inactive
41 | CCCC(CCC)C(=O)O | inactive
42 | O=NO | inactive

Test: qHTS assay to identify small molecule agonists of the NFkB signaling pathway (AID 1159509; active = well fitted curve in the direction sought with a large enough effect in the signal ratio in the repeat runs, not every such curve was filed as active; the % refers to the signal ratio)
Settings: NFkB-bla ME-180 cells, beta-lactamase FRET ratio, 5 h; series mostly up to 61 µM
In short: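 Beta-lactamase reporter assay run in quantitative high-throughput format on an NF-kB-responsive ME-180 line, with 5 hr compound treatment and a FRET-based blue/green fluorescence readout.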

Row | Structure (SMILES) | outcome
43 | O=C(O)CCC(=O)O | inactive
44 | CCCC(O)C(CC)CO (stereo unspecified) | inactive
45 | CC(O)CO (stereo unspecified) | inactive
46 | CC(O)CN(CCN(CC(C)O)CC(C)O)CC(C)O (stereo unspecified) | inactive
47 | O=C(O)c1cccnc1 | inactive
48 | O=C(O)C(=O)O | inactive
49 | CC(=O)Nc1nnc(S(N)(=O)=O)s1 | inactive
50 | OC(Cn1cncn1)(Cn1cncn1)c1ccc(F)cc1F | inactive
51 | O=C(O)c1cccc([N+](=O)[O-])c1 | inactive
52 | Nc1ccn([C@H]2CC[C@@H](CO)O2)c(=O)n1 | inactive
53 | CC1(C)[C@@H]2CC[C@@]1(C)C(=O)C2 | inactive
54 | Cc1ccccc1C(OCCN(C)C)c1ccccc1 (stereo unspecified) | inactive
55 | Nc1ccc(S(=O)(=O)Nc2nccs2)cc1 | inactive
56 | COC(=O)[C@H](Cc1ccccc1)NC(=O)[C@@H](N)CC(=O)O (H-Asp-Phe-OMe) | inactive
57 | O=C1NC(=O)c2ccccc21 | inactive
58 | CCCCCCCCCCCCCCCC(=O)O | inactive
59 | Cc1ccc(C)c(OCCCC(C)(C)C(=O)O)c1 | inactive

Row | Structure (SMILES) | outcome
60 | CC(=O)OCC(COC(C)=O)OC(C)=O | inactive
61 | C1N2CN3CN1CN(C2)C3 | inactive
62 | O=c1cc[nH]c(=S)[nH]1 | inactive
63 | CCCNC(=O)NS(=O)(=O)c1ccc(Cl)cc1 | inactive
64 | NC(N)=NC(=O)c1nc(Cl)c(N)nc1N | inactive
65 | CC(C)[C@@H]1CC[C@@H](C)C[C@H]1O | inactive
66 | Cc1ccc(S(=O)(=O)NC(=O)NN2CCCCCC2)cc1 | inactive
67 | O=C(c1ccccc1)c1ccccc1 | inactive
68 | O=C1CN(/N=C/c2ccc([N+](=O)[O-])o2)C(=O)N1 | inactive
69 | c1ccc2[nH]ccc2c1 | inactive
70 | CCCCC(CC)COC(=O)/C=C/c1ccc(OC)cc1 (stereo unspecified) | inactive
71 | O=C(O)CCCCCCCC(=O)O | inactive
72 | NC(=O)NC1NC(=O)NC1=O (stereo unspecified) | inactive
73 | CCCC(CCC)C(=O)O | inactive
74 | O=NO | inactive
75 | Cc1noc(NS(=O)(=O)c2ccc(N)cc2)c1C | inactive

Test: qHTS assay to identify small molecule agonists of the NFkB signaling pathway - cell viability counter screen (AID 1159515; calls by dose curve; also: nearly all actives have a fitted effect of over 55% in size)
Settings: NFkB-bla ME-180 viability, CellTiter-Glo luminescence, 5 h; series mostly up to 61 µM
In short: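 Tox21 library compounds were tested for cytotoxicity against NFkB-bla ME-180 cells during a 5 hr exposure at 37 C. CellTiter-Glo luminescence served as the viability read-out.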

Row | Structure (SMILES) | outcome
76 | O=C(O)CCC(=O)O | inactive
77 | CCCC(O)C(CC)CO (stereo unspecified) | inactive
78 | CC(O)CO (stereo unspecified) | inactive
79 | CC(O)CN(CCN(CC(C)O)CC(C)O)CC(C)O (stereo unspecified) | inactive
80 | O=C(O)c1cccnc1 | inactive
81 | O=C(O)C(=O)O | inactive
82 | CC(=O)Nc1nnc(S(N)(=O)=O)s1 | inactive
83 | OC(Cn1cncn1)(Cn1cncn1)c1ccc(F)cc1F | inactive
84 | O=C(O)c1cccc([N+](=O)[O-])c1 | inactive
85 | CC(O)C(=O)O (stereo unspecified) | inactive
86 | Nc1ccn([C@H]2CC[C@@H](CO)O2)c(=O)n1 | inactive
87 | CC1(C)[C@@H]2CC[C@@]1(C)C(=O)C2 | inactive
88 | Cc1ccccc1C(OCCN(C)C)c1ccccc1 (stereo unspecified) | inactive
89 | Nc1ccc(S(=O)(=O)Nc2nccs2)cc1 | inactive
90 | COC(=O)[C@H](Cc1ccccc1)NC(=O)[C@@H](N)CC(=O)O (H-Asp-Phe-OMe) | inactive
91 | O=C1NC(=O)c2ccccc21 | inactive
92 | CCCCCCCCCCCCCCCC(=O)O | inactive
93 | Cc1ccc(C)c(OCCCC(C)(C)C(=O)O)c1 | inactive

Row | Structure (SMILES) | outcome
94 | CC(=O)OCC(COC(C)=O)OC(C)=O | inactive
95 | C1N2CN3CN1CN(C2)C3 | inactive
96 | O=c1cc[nH]c(=S)[nH]1 | inactive
97 | CCCNC(=O)NS(=O)(=O)c1ccc(Cl)cc1 | inactive
98 | Nc1ccc(O)c(C(=O)O)c1 | inactive
99 | NC(N)=NC(=O)c1nc(Cl)c(N)nc1N | inactive
100 | CC(C)[C@@H]1CC[C@@H](C)C[C@H]1O | inactive
101 | Cc1ccc(S(=O)(=O)NC(=O)NN2CCCCCC2)cc1 | inactive
102 | O=C(c1ccccc1)c1ccccc1 | inactive
103 | O=C1CN(/N=C/c2ccc([N+](=O)[O-])o2)C(=O)N1 | inactive
104 | c1ccc2[nH]ccc2c1 | inactive
105 | CCCCC(CC)COC(=O)/C=C/c1ccc(OC)cc1 (stereo unspecified) | inactive
106 | COc1ccc2[nH]cc(CCNC(C)=O)c2c1 | inactive
107 | O=C(O)CCCCCCCC(=O)O | inactive
108 | NC(=O)NC1NC(=O)NC1=O (stereo unspecified) | inactive
109 | CCCC(CCC)C(=O)O | inactive
110 | O=NO | inactive
111 | Cc1noc(NS(=O)(=O)c2ccc(N)cc2)c1C | inactive
